A selection: hits, their analogues and other compounds. The true share with any hit is near 19%.
KB-3-1 cytotox – kills parental KB-3-1 adenocarcinoma cells; KB-3-1 viability, CellTiter-Glo ATP luminescence, 72 h; Potency, µM (titrated, usually from 46.1 µM), most hits filed as cytotoxic; actives 1.4% (n = 400,000); AID 1347075; note: nearly all actives have a fitted effect of over 60% in size
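Cells are dispensed, compounds pinned in, plates held at 37 °C for 72 h, then CellTiter-Glo is added and luminescence read after 10 minutes. Cell line: parental KB-3-1 in phenol-red-free DMEM, 10% FBS.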
TDP1 cell noCPT – qHTS for Inhibitors of human tyrosyl-DNA phosphodiesterase 1 (TDP1): qHTS in cells in absence of CPT; DT40 Tdp1-/- hTDP1 cells, no CPT, ATP luminescence, 48 h; Potency, µM (top dose mostly 46.2 µM), without a hit: at the highest dose activity change, negative = growth inhibition, actives largely listed as inhibitors; actives 15% (n = 420,000); note: nearly all actives have a fitted effect of over 55% in size
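Compound effects on proliferation are scored in DT40 Tdp1-/-;hTDP1 cells in the absence of CPT. ATP levels (CellTiter-Glo luminescence) are recorded after a ≥48 hr, 37 °C incubation.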
HT1080 IDH1KD tx – toxicity to HT-1080 IDH1 knockdown cells (counter line) | HT-1080 IDH1 knockdown viability, ATP luminescence, 48 h | Potency, µM (titrated, usually from 46.1 µM), inactives show at the highest dose activity, negative = toxicity, most hits filed as cytotoxic | actives 2% (n = 360,000) | AID 686971;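 note: 0% = DMSO wells and -100% = cell-free medium wells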
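HT-1080-IDH1KD cells (IDH1 knocked down), 750/well in RPMI with 5% FBS, treated with compound 48 h at 37 degrees C. Viability by CellTiter-Glo luminescence, normalised to DMSO and no-cell wells; concentration-response curves classed.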
HT1080NT lethal – kills 2HG-producing HT-1080-NT fibrosarcoma cells; actives 1.6% (n = 360,000); AID 686970; HT-1080-NT fibrosarcoma viability, CellTiter-Glo ATP luminescence, 48 h; Potency, µM (doses to about 46.1 µM), without a hit: at the highest dose activity, negative = less viability, most hits filed as cytotoxic;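 note: NT is the 2HG producing partner of a matched IDH1 knockdown line; 0% = DMSO-treated cells and -100% = media-only wells without cells; nearly all actives have a fitted effect of over 55% in size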
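A 48-hour cytotoxicity screen used HT-1080-NT cells plated 2 hours before compound delivery. ATP-based CellTiter-Glo luminescence measured viability, normalized to DMSO and no-cell controls.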
DT40 TDP1 CPT – growth inhibition of DT40 Tdp1-/-;hTDP1 cells with camptothecin (screen for TDP1 inhibitors) | chicken DT40 Tdp1-/-;hTDP1 cells + 20 nM CPT, ATP luminescence, 48 h | Potency, µM (doses to about 46.2 µM), for the others: at the top dose activity change, negative = growth inhibition, actives largely listed as inhibitors | actives 12% (n = 420,000) | AID 686979; note: nearly all actives have a fitted effect of over 55% in size
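Cell growth measured by CellTiter-Glo luminescence after a minimum 48 h, 37 C compound exposure with 20 nM CPT in Tdp1-knockout DT40 cells stably expressing hTDP1, seeded 400/well; qHTS titration format.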
KB-V1 cytotox – kills drug-selected multidrug resistant KB-V1 cells; KB-V1 MDR cells viability, CellTiter-Glo, 72 h; Potency, µM (series often up to 46.1 µM), usual class: cytotoxic; actives 3.4% (n = 400,000); AID 1347076; note: nearly all actives have a fitted effect of over 60% in size
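Luminescent ATP read-out (CellTiter-Glo, 10 min) measures survival of drug-selected KB-V1 MDR cells after 72 h, 37 degrees C compound exposure. Medium: phenol-red-free DMEM, 10% FBS. Values from fitted concentration-response curves.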
Starred values were filed as active, the others as inactive. Calls come from the whole dose curve; as a rule, active = well fitted curve in the direction sought with a large enough effect; inconclusive = small, poorly fitted or top-dose-only effect, or another doubt; inactive = no such curve, though single readings can be large; an effect the other way counts as inactive or inconclusive. Unless noted, % is set by controls: 0 for no effect and ±100 for the full control effect; potency is the fitted concentration of half-maximal effect.

Results for CCc1ccc(NC(=O)Cn2c(=O)n(-c3ccccc3C)c(=O)c3c2c2cc(OC)ccc2n3C)cc1 ?
KB-3-1 cytotox: inactive; TDP1 cell noCPT: -27%; DT40 TDP1 CPT: inconclusive; KB-V1 cytotox: inactive

Results for Cc1ccc(Nc2c(-c3ccc(C)cc3)nc3c(C)cccn23)cc1 ?
KB-3-1 cytotox: inactive; TDP1 cell noCPT: inconclusive; DT40 TDP1 CPT: 15µM*; KB-V1 cytotox: inactive

How did COc1ccc(C(OCC(O)CNC(C)c2ccccc2)c2ccc(OC)cc2)cc1 (configuration not stated) do in these assays?
KB-3-1 cytotox: inactive; TDP1 cell noCPT: 23µM*; HT1080 IDH1KD tx: 21µM*; HT1080NT lethal: inconclusive; DT40 TDP1 CPT: inconclusive; KB-V1 cytotox: inconclusive

How did COC(=O)c1cc(Cl)ccc1NCC(N)c1ccccc1 (configuration not stated) do in these assays?
KB-3-1 cytotox: inactive; TDP1 cell noCPT: inconclusive; HT1080 IDH1KD tx: 18µM*; HT1080NT lethal: 21µM*; DT40 TDP1 CPT: 18µM*; KB-V1 cytotox: inactive

What do the screens show for `COc1ccc(C(=O)NCC(=O)N2CC=C(c3ccccc3)CC2)cc1OC`?
KB-3-1 cytotox: inactive; TDP1 cell noCPT: 26µM*; HT1080 IDH1KD tx: 1%; HT1080NT lethal: -1%; DT40 TDP1 CPT: inconclusive; KB-V1 cytotox: inactive

Results for Cc1nn(C)c(C)c1/C=C(/C(=O)C(C)(C)C)n1cncn1 ?
KB-3-1 cytotox: inactive; TDP1 cell noCPT: 23µM*; HT1080 IDH1KD tx: inconclusive; HT1080NT lethal: -13%; DT40 TDP1 CPT: inconclusive; KB-V1 cytotox: inconclusive

What do the screens show for `COc1ccc(CCn2c(C)cc(C(=O)COC(=O)c3ccc(O)cc3O)c2C)cc1`?
KB-3-1 cytotox: inactive; TDP1 cell noCPT: inconclusive; HT1080 IDH1KD tx: 0%; HT1080NT lethal: -18%; DT40 TDP1 CPT: inconclusive; KB-V1 cytotox: inconclusive

What do the screens show for `Cn1c(=O)c2c(ncn2CC(=O)OCC(=O)c2ccc(OC(F)F)cc2OC(F)F)n(C)c1=O`?
KB-3-1 cytotox: inactive; TDP1 cell noCPT: -20%; HT1080 IDH1KD tx: 9%; HT1080NT lethal: 14%; DT40 TDP1 CPT: -26%; KB-V1 cytotox: inactive

What do the screens show for `CN(Cc1ccc(Cl)c(Cl)c1)C(c1cc2ccccc2o1)c1nnnn1C(C)(C)C` (configuration not stated)?
KB-3-1 cytotox: inconclusive; TDP1 cell noCPT: 21µM*; HT1080 IDH1KD tx: inconclusive; HT1080NT lethal: -18%; DT40 TDP1 CPT: inconclusive; KB-V1 cytotox: 15µM*

Results for CCOc1ccc(-n2c(=O)c3c4c(sc3n(Cc3cccc(C)c3)c2=O)CCCC4)cc1 ?
KB-3-1 cytotox: inconclusive; TDP1 cell noCPT: -27%; DT40 TDP1 CPT: -3%; KB-V1 cytotox: inconclusive

How did C#CCOCCOCCOCCNc1nc(N2CCN(C(=O)CCCCCCCCCCNC(=O)[C@H](CCCCN)n3cc(C)nn3)CC2)nc(N2CCN(C(=O)CCCCCCCCCCNC(=O)[C@H](CCCN=C(N)N)n3cc(C[C@@H](C)CC)nn3)CC2)n1 do in these assays?
KB-3-1 cytotox: inconclusive; TDP1 cell noCPT: 12µM*; HT1080 IDH1KD tx: inconclusive; HT1080NT lethal: inconclusive; DT40 TDP1 CPT: 23µM*; KB-V1 cytotox: inconclusive

How did COc1ccc2[nH]cc(/C=C/C(=O)c3ccccc3)c2c1 do in these assays?
KB-3-1 cytotox: inactive; TDP1 cell noCPT: inconclusive; HT1080 IDH1KD tx: 18µM*; HT1080NT lethal: 18µM*; DT40 TDP1 CPT: inconclusive; KB-V1 cytotox: inactive

What do the screens show for `CC(c1ccccc1)N(CC(=O)NC1CCCCC1)S(=O)(=O)c1cccc(C(F)(F)F)c1` (configuration not stated)?
KB-3-1 cytotox: inactive; TDP1 cell noCPT: 16µM*; HT1080 IDH1KD tx: -20%; HT1080NT lethal: -21%; DT40 TDP1 CPT: inconclusive; KB-V1 cytotox: inconclusive

Results for Cc1nc2ccc(C(=O)N(C)Cc3ccccc3)cn2c1N(C)C(=O)CCc1ccccc1 ?
KB-3-1 cytotox: inactive; TDP1 cell noCPT: -11%; HT1080 IDH1KD tx: 28%; HT1080NT lethal: 1%; DT40 TDP1 CPT: inconclusive; KB-V1 cytotox: inactive
